Drawing on ChEMBL document CHEMBL4513216, “Probing the Open Global Health Chemical Diversity Library for Multistage-Active Starting Points for Next-Generation Antimalarials” (ACS Infect Dis, 2020), this text covers INHIBITION for 30 compounds.

The structures appear in SMILES notation. In all, about 69,000 compounds went through this assay and about 8,600 (12%) showed an effect of 50% or more. Only a selection was taken, and strong results are over-represented in it overall.

In this assay the test system is Plasmodium berghei. In words: Screen against P. berghei liver stage (PbLuc), transformed with Luciferase, at 10uM. Format: functional, HepG2. Conditions: tested at 10 uM.
For the compound `CCc1nccn1C1CCCN(C(=O)Cc2cn3ccsc3n2)C1` (stereo not given), the INHIBITION stood at -23.9%. The result for `O=S(=O)(C1CC1)N1CCC2(CCN(Cc3nccs3)CC2)CC1` reads -12.1%; that for `CC(C)(NCCOc1ccc(CC#N)cc1)c1nccs1`, -6.34%; that for `O=C(NC1CC1)[C@@H]1CCO[C@@H]2CCN(Cc3ccco3)C[C@H]21`, 18.3%. The value for `CCN(CC)C(=O)c1ccc(-c2ccsc2)nc1C` was -6.53%. The result for `COCCC1COC2(CCN(C(=O)c3ccccc3)CC2)C1` (stereo not given) reads 40.4%. In the case of `COc1ccccc1CNC(=O)CNCCn1cc(C)cn1`, the INHIBITION is 7.27%. The value for `O=C(NCc1cc(C2CC2)n(C2CCCC2)n1)C1CC1` was 44.4%; that for `Cc1nc(C)n(CC2CN(CC(=O)Nc3cccnc3)CCO2)n1` (stereo not given) was -13.2%; that for `CN(Cc1nnc(-c2ccco2)o1)C(C(N)=O)c1cccc(F)c1` (stereo not given) was 61.5%. The result for `COCCN1CCN(C)C2(CCN(C(=O)c3ccnnc3)CC2)C1=O` reads 39.4%; that for `Cc1cnn(CC2CCCN2C(=O)c2sccc2-n2cnnn2)c1` (stereo not given), -29.1%; that for `CNC(=O)Cc1ccccc1NC(=O)C1CCCC1`, 42.6%. The result for `Cn1cnnc1SCCCNC(=O)Nc1ncccn1` reads 4.66%; that for `Cc1ccc(C(=O)N2CCCC(Cn3cc(C(C)(C)N)nn3)C2)s1` (stereo not given), 64%.

Take `Cc1cc(C)n(C2CN(CC(=O)N(C)Cc3ccc(C)o3)C2)n1`: the INHIBITION came out at 71.9%.

Regarding `Cc1ncsc1C(=O)NCC1CCC2(CCNCC2)CO1` (stereo not given), the INHIBITION was determined as -10.9%.

Consider `Cn1cc(-c2cnc3n2CCC32CCN(S(=O)(=O)C3CC3)CC2)cn1`, for which the INHIBITION is given as 63.1%. The value for `NC(=O)N1CCC2(CCN(C(=O)c3cccnc3)CC2)C1` was 86.5%; that for `Cc1cc(CN2C[C@@H]3COC[C@]3(CNC(=O)c3ccsc3)C2)no1` was -2.25%; that for `O=C1NC2(Cc3ccccc31)CN(CC1CCNCC1)C2` was 26.7%. The value for `CS(=O)(=O)CCNC(=O)c1cc2ccccc2nc1N1CCCC1` was -1.37%; that for `Cc1ccc(CN2CC[C@@H](NS(C)(=O)=O)[C@@H]2Cc2ccncc2)o1` was -7.94%; that for `OC(CN(Cc1ccccc1)Cc1ccon1)c1ccco1` (stereo not given) was -21%.

In the case of `Cc1nc(CN2CCCC2Cn2ccnc2C(C)C)nc2ccccc12` (stereo not given), the INHIBITION was determined as 30.4%. The result for `Cc1cnc(CN(C)C2CCN(Cc3cnc(C)s3)C2)o1` (stereo not given) reads 23.1%; that for `CN(C)CCN(Cc1ccccn1)Cc1ccnn1C1CCCCO1` (stereo not given), 18.3%; that for `Cc1cnn(C2CN(c3ncnc4[nH]ccc34)C2)c1`, 15%.

On to `N#Cc1ccc(N2CCC3(CCC(=O)N3Cc3cccnc3)CC2)nc1`, for which the INHIBITION is 27.6%. Take `c1c[nH]c(CN2CCC3(CC2)COCCN(CCN2CCCC2)C3)c1`: the INHIBITION is on record as -15.3%.
